# About 83,000 compounds went through this panel and 20% of them were active in at least one assay; those are over-represented in the sample as a whole.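 Results are percent growth after 48 hours of single-concentration exposure. 100 means growth as in untreated cells, lower positive values show inhibition; negative values down to -100 show cell death.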 A number with no mark means an inactive call. The source made the active and inactive calls. How the source made its calls: active means growth percent below 10; inactive means the rest.
# Tests used:
# Test in all cases: NCI-60 one-dose screen, 48 h (100 = growth as untreated, 0 = no growth, -100 = all killed)
# SR leukemia = conditions: 10 µM unless noted
# RPMI-8226 leukemia = conditions: 10 µM
# OVCAR-8 ovarian = conditions: 10 µM unless noted
# OVCAR-5 ovarian = conditions: 10 µM unless noted
# OVCAR-4 ovarian = conditions: 10 µM unless noted
# SK-OV-3 ovarian = conditions: 10 µM
# IGROV1 ovarian = conditions: 10 µM unless noted
# OVCAR-3 ovarian = conditions: 10 µM unless noted
# HS 578T breast = conditions: 10 µM unless noted
# NCI/ADR-RES ovarian = conditions: 10 µM unless noted
# T-47D breast = conditions: 10 µM
# BT-549 breast = conditions: 10 µM unless noted
# MDA-MB-435 melanoma = conditions: 10 µM unless noted
# SW-620 colon = conditions: 10 µM unless noted
# MCF7 breast = conditions: 10 µM unless noted
# HCT-116 colon = conditions: 10 µM unless noted
# HCC-2998 colon = conditions: 10 µM unless noted
# KM12 colon = conditions: 10 µM unless noted
SMILES,growth (SR leukemia),growth (RPMI-8226 leukemia),growth (OVCAR-8 ovarian),growth (OVCAR-5 ovarian),growth (OVCAR-4 ovarian),growth (SK-OV-3 ovarian),growth (IGROV1 ovarian),growth (OVCAR-3 ovarian),growth (HS 578T breast),growth (NCI/ADR-RES ovarian),growth (T-47D breast),growth (BT-549 breast),growth (MDA-MB-435 melanoma),growth (SW-620 colon),growth (MCF7 breast),growth (HCT-116 colon),growth (HCC-2998 colon),growth (KM12 colon)
O=C1C=CC(=O)N1CCCCCCCCCCN1C(=O)C=CC1=O,29.1%,52.9%,78.2%,103%,102%,126%,69.5%,38.2%,67.4%,73.1%,77.9%,101%,68.6%,4.62% (active),82.7%,32.9%,90.7%,86.2%
C[C@@H](Oc1cc(-c2cnn(C3CC4(CCCNC4)C3)c2)cnc1N)c1c(Cl)ccc(F)c1Cl (stereo partly drawn),-3.47% (active),-0.0926% (active),43.4%,34.3%,37.2%,78%,48.9%,52%,30.5%,46.1%,20.4%,73.4%,12.6%,-4.07% (active),-14.5% (active),-11.8% (active),15.3%,
COc1ccc(OC)c2ncccc12,99%,94.9%,103%,107%,102%,96.7%,106%,110%,107%,100%,100%,97.4%,105%,99%,84.8%,100%,103%,99.6%
Cc1nc(-c2ccccc2)cc2c(O)c(C(=O)N/N=C/Cc3ccccc3)[nH]c(=O)c12,46.1%,103%,103%,101%,110%,108%,113%,116%,112%,109%,104%,105%,118%,107%,98.5%,101%,95.4%,115%
O=C1C2CC3C(CC2C(=O)[N]1[Sn]([c]1ccccc1)([c]1ccccc1)[c]1ccccc1)C1(Cl)C(Cl)=C(Cl)C3(Cl)C1(Cl)Cl (stereo not drawn),-50.1% (active),-52.3% (active),-97.5% (active),-100% (active),-83% (active),-100% (active),-66.2% (active),-97.3% (active),-20% (active),-55.5% (active),-50.3% (active),-95.3% (active),-96.4% (active),-79.7% (active),-64.7% (active),-83.9% (active),-82.2% (active),-91.3% (active)
CCN(C(=O)c1ccc2c3c(cccc13)C=C2)c1ccccc1,83.4%,96.7%,91.2%,90.5%,106%,96%,102%,112%,120%,93.2%,96%,107%,90.9%,111%,109%,97.8%,123%,118%
OC[C@@H](O)[C@@H](O)CO,81.7%,118%,105%,102%,101%,116%,109%,106%,104%,99.6%,103%,101%,100%,98.4%,99.9%,102%,102%,105%
CCOC(=O)C1=C(C)N2C(=NC3=C(CCCC/C3=C\c3ccccc3)C2c2ccccc2)S1 (stereo not drawn),90.9%,96.2%,103%,94.8%,93.4%,88.5%,108%,107%,99.6%,101%,78.7%,99.1%,93.7%,101%,87.8%,96.3%,94.9%,97.3%
